Reference: PubChem BioAssay AID743279 (National Center for Advancing Translational Sciences (NCATS), 2014)
Hit rate of the full screen: of about 360,000 compounds, about 17,000 (4.7%) were called active. Another 5% or so got no clear call; they are omitted. No stated cut-off is given here; in the data, active means activity change below about -50%; inconclusive means mostly about -30% to -49%; inactive means weaker than that. The full list was thinned out, with actives kept by preference.

Assay: qHTS for Inhibitors of Inflammasome Signaling: IL-1-beta AlphaLISA Primary Screen
Details: THP-1 LPS/ATP IL-1B secretion, 16 h; at 57.5 µM, hits give low values
Outline: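 THP-1 cells pretreated 1 hr with compounds (up to 57.5 uM final), then stimulated with LPS (250 ng/mL final) plus ATP (1.25 mM final); secreted IL-1B measured by AlphaLISA after 16 hr, decreased signal indicating inhibition.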
On the % scale 0 is the no-effect control and ±100 the full control effect.

SMILES	activity change
CC(c1ccccn1)N(CCN(C)C)C(=S)Nc1ccccc1F (centres undefined)	0% (inactive)
CC(C)(CCl)C(=O)Nc1ccc(Sc2ccc(F)cc2)cc1	-12.9% (inactive)
Nc1ncnc2c1ncn2[C@@H]1O[C@H](CNC(=O)[C@H](N)Cc2cccnc2)[C@@H](O)[C@H]1O	-4.6% (inactive)
CCN1CCN(C(=O)CN(C)S(=O)(=O)c2ccc(OC)cc2)CC1	-5.95% (inactive)
COc1ccc(CC(NC(C)=O)C(=O)NC2CCN(C(=O)c3ccc(Cl)cc3)CC2)cc1 (centres undefined)	23.6% (inactive)
COc1ccc(-c2csc(Cc3nc(O)cs3)n2)cc1	-95.7% (active)
O=S(=O)(Nc1ccc2[nH]ncc2c1)c1ccccc1Cl	-6.19% (inactive)
CS(=O)(=O)c1sc2nc(-c3ccccc3)cc(-c3ccccc3)c2c1N	-67.8% (active)
COC(=O)c1ccccc1N=Nc1c(C)[nH][nH]c1=O	1.34% (inactive)
O=c1oc2ccccc2cc1-c1csc(Nc2ccc(O)cc2)n1	-97.2% (active)
CC(=O)c1cccc(-c2cnc3c(NC=O)cc(-c4cccc(C(=O)N(C)C)c4)cn23)c1	107% (inactive)
COc1ccc(NC(=O)COC(=O)C2COc3ccccc3O2)cc1 (centres undefined)	8.76% (inactive)
CN=C1SC(C(=O)O)CC(=O)N1C (centres undefined)	0.415% (inactive)
CCC(CO)Oc1cc(NC(=O)c2cccc(F)c2)c2ncn(C(C)C)c2c1 (centres undefined)	-4.82% (inactive)
Cc1cccc(-n2ncc(Cl)c(Cl)c2=O)c1	-100% (active)
CCCc1[nH]nc2c1C(c1ccc(OC)c(Cn3nc(C)c(Br)c3C)c1)C(C#N)=C(N)O2 (centres undefined)	-67% (active)
CCC(C)N(C(=O)CSc1nnnn1-c1ccccc1OC)C1CCS(=O)(=O)C1 (centres undefined)	-14.9% (inactive)
Cc1ccc(CN2CC(N3CCC(Cc4ccccc4)CC3)CS2(=O)=O)cc1 (centres undefined)	-19.7% (inactive)
O=C(Nc1cccc([N+](=O)[O-])c1)c1ccc2c(c1)OCO2	-4.35% (inactive)
O=C(Nc1cccc(NC(=O)c2cccc(F)c2)c1)c1ccccc1	15.3% (inactive)
CN(Cc1ccccc1)C(=O)CSc1nc2ccccc2[nH]1	-8.05% (inactive)
OCCNc1nc2ccccc2n1-c1ncnc2sc3c(c12)CCC3	20.3% (inactive)
CCn1nc(C)c(NC(=O)/C=C/c2ccc(OC)c(COc3ccc(Br)cc3)c2)c1C	-50.3% (active)

SMILES	activity change
COc1ccc(C(C)(O)c2nc(-c3cc(F)cc(F)c3)cs2)cc1 (centres undefined)	42.9% (inactive)
Oc1ccccc1N1CCN(c2ncnc3sc(-c4ccccc4)cc23)CC1	-28.1% (inactive)
N#C/C(=C(\O)C(F)(F)F)c1nnc2n1CCCCC2	11.5% (inactive)
COC(=O)c1ccccc1NC(=O)Cc1ccccc1OC	7.67% (inactive)
CCCCC(O)(CCCC)C(=O)NN(C(=O)CCl)c1ccccc1	-78.2% (active)
CC1(C)OC(=O)C2=C(C[C@@H](C3CCCC3)O[C@@H]2c2ccc(Cl)cc2)O1	30.2% (inactive)
COc1ccc(/C=C/C(=O)Nc2c(C)nn(C)c2C)cc1COc1ccc(Br)cc1	-24.2% (inactive)
COc1ccc(C(C)(C)C)cc1NC(=O)CN(C)C1=NS(=O)(=O)c2ccccc21	10.7% (inactive)
COc1ccc(-c2cc(C(F)(F)F)nc(S(C)(=O)=O)n2)cc1OC	-105% (active)
Cn1c(Nc2cccc(Cl)c2)nc2ccccc21	-6.01% (inactive)
Cc1cc2c(cc1C)N1C(=O)c3cc4ccccc4cc3NC(=O)C1C(=O)N2 (centres undefined)	0% (inactive)
Cc1cc(C)cc(NS(=O)(=O)Cc2ccccc2)c1	-5.28% (inactive)
CC(C)C1N=C2c3ccccc3N=C(SCC(=O)c3ccc(O)c(O)c3)N2C1=O (centres undefined)	41.9% (inactive)
COc1ccc(/C(C)=N\NC(=O)c2ccc(-c3ccccc3)cc2)c(F)c1	7.94% (inactive)
Cc1ccc(C(=O)N/C(=C/c2ccc(-c3cccc([N+](=O)[O-])c3)o2)C(=O)NCCCN(C)C)cc1	-105% (active)
O=[N+]([O-])c1ccc(C(S(=O)(=O)Cc2ccccc2)S(=O)(=O)Cc2ccccc2)cc1	-14.4% (inactive)
CCOC(=O)c1nnn(CC(=O)Nc2cccc(F)c2)c1C(=O)OCC	-64.5% (active)
CCCNC(=O)c1cc(C2CCCN(C(=O)c3ccc4c(c3)CCO4)C2)on1 (centres undefined)	25.3% (inactive)
Cc1ccc(C(=O)N2CCCc3ccccc32)c(Cl)c1	64.5% (inactive)
COc1c(C)cc(C(O)c2ncc(-c3cccc(C(F)(F)F)c3)[nH]2)cc1C (centres undefined)	-19.6% (inactive)
OCCN1CCN(c2nnc(-c3ccccc3)c3ccccc23)CC1	23.6% (inactive)
COc1cc(/C=N/NC(=O)Cc2ccccc2)cc(OC)c1OC	11.4% (inactive)
c1cc(-c2ccc3[nH]ccc3c2)n2ccnc2c1	10.3% (inactive)

SMILES	activity change
Cc1nn(-c2ccccc2)c(Cl)c1/C=C/C(=O)c1ccc(O)cc1	-94.5% (active)
O=C(NCC(=O)N1CCCC(C(F)(F)F)C1)c1ccccc1F (centres undefined)	6.36% (inactive)
CCC(Oc1ccccc1)C(=O)OCC(=O)Nc1c(C)nn(-c2ccccc2)c1C (centres undefined)	8.98% (inactive)
Cc1ccc(C(=O)N2CCC(n3nccc3NC(=O)Nc3cccc(F)c3)CC2)cn1	8.12% (inactive)
CC(C)NC(=O)C1(C)CCCCCN1C(=O)c1ccc(-c2ccccc2)cc1 (centres undefined)	-2.6% (inactive)
COCC(C)NC(=O)CSc1nc2nn(-c3ccccc3)c(=O)c-2c2n1CCCCC2 (centres undefined)	-2.5% (inactive)
C=CCNc1cnn(-c2ccc(C)cc2)c(=O)c1Cl	-16.2% (inactive)
O=C(Nc1cccc(S(=O)(=O)Nc2ccc(Cl)cc2)c1)c1ccc2c(c1)OCCO2	-81.3% (active)
C/C=C/c1ccc(OCCCCN2CCC(C)CC2)c(OC)c1	-54% (active)
Cn1cnnc1Sc1ccc(CN2CCN(C3CCCC3)C(CCO)C2)o1 (centres undefined)	0.321% (inactive)
C/C(=N\N(C)C)c1ccc(OCCOc2ccc([N+](=O)[O-])cc2)cc1	-52.7% (active)
CN(C)C(=S)N=c1ssc(=S)n1Cc1ccco1	1.33% (inactive)
CC(C)N1C(=O)c2ccccc2NC(=O)C1C(=O)NCc1cccs1 (centres undefined)	0% (inactive)
Cc1ccccc1NC(=O)CSc1nc2ccc(Nc3nc(N4CCOCC4)nc(N4CCOCC4)n3)cc2s1	0% (inactive)
Cc1ccc(S(=O)(=O)N2CCOCC2)cc1NC(=O)c1ccncc1	6.64% (inactive)
Cc1cccc(N2CCN(C(=O)c3cccc(N4C(=O)C5C6C=CC(C6)C5C4=O)c3)CC2)c1C (centres undefined)	-52.9% (active)
Cn1cc(C2OC(=O)c3ccccc32)c2ccccc21 (centres undefined)	-66% (active)
Cc1cc(NC(=O)Nc2ccccc2[N+](=O)[O-])no1	-17.8% (inactive)
N#Cc1ccc(-c2ccc3nccn3c2)cc1	13.1% (inactive)
COc1cccc2cc(C(=O)N(C)C)c(=O)oc12	-12.7% (inactive)
CCOC(=O)[C@]12CCCC=C1N(CCC1=CCCCC1)C(=O)[C@H](CC(=O)NCCCCc1ccccc1)C2	-17.5% (inactive)
O=C1CCC(C(=O)OCC(=O)Nc2ccc(OC(F)F)cc2)=NN1	-2.22% (inactive)
COc1cc(C(O)c2nc(-c3cnn(C)c3)cs2)ccc1F (centres undefined)	25.9% (inactive)

SMILES	activity change
COc1ccc(/C=C2\SC(=S)N(CCC(=O)N3CCOCC3)C2=O)cc1OC	-10.5% (inactive)
COC(=O)CCCCC1=CCC2C(=O)C=C(O)C2C1 (centres undefined)	46.8% (inactive)
CC1CCCC(NC(=O)c2cccc(N3CCCC3=O)c2)C1C (centres undefined)	9.06% (inactive)
CC(=O)Nc1cccc(-c2cc(NC=O)c3ncc(-c4ccc(F)c(Cl)c4)n3c2)c1	18.8% (inactive)
COc1cc(NS(=O)(=O)c2ccc3ccccc3c2)c2ncccc2c1	20.6% (inactive)
CC(C)Cc1nnc(NC(=O)CCc2ccccc2)s1	8.78% (inactive)
Cc1ccc(Cn2cc(CN3CC(N4CCN(C)CC4)CS3(=O)=O)nn2)cc1 (centres undefined)	1.38% (inactive)
CCC1NC(=O)c2cccnc2-n2c1nc1ccc(C)cc1c2=O (centres undefined)	-3.64% (inactive)
CCOC1=C2[C@H]([C@H]3C(=O)N(c4ccccc4)C(=O)[C@H]3C1)[C@@H](c1ccccc1)N(S(=O)(=O)c1ccc(C)cc1)[C@H]2c1ccccc1	21.6% (inactive)
CC1(C)CN(CCc2ccccc2)C(=O)[C@H]1CC(=O)Nc1ccc(Br)cc1	0% (inactive)
COc1ccc(NS(=O)(=O)c2cccc(C(=O)NCCc3ccc(S(N)(=O)=O)cc3)c2)cc1	6.56% (inactive)
Cc1ccc2c(c1)C1CN(C)CCC1N2C(=S)Nc1ccc(Cl)cc1Cl (centres undefined)	-84.8% (active)
COCOCCn1cc(CN2CCS(=O)(=O)N(Cc3ccc(-c4cccc(N(C)C)c4)cc3)C(CC(C)C)C2=O)nn1 (centres undefined)	-1.55% (inactive)
Oc1cc2c(cc1O)CN(C(=S)NCCc1ccc(Cl)cc1)CCC2	-66.9% (active)
Cc1cc(C)c(C2C3=C(Nc4c2c(C)nn4-c2ccccn2)c2ccccc2C3=O)c(C)c1 (centres undefined)	-68.9% (active)
c1ccc2c(CCN3CCNC[C@H]3Cc3cccc4ccccc34)cccc2c1	-12.9% (inactive)
Cc1ccc(C(=O)OCC(=O)NC2CCCCCCC2)cc1C	8.07% (inactive)
COc1ccc(-c2cc3c(c4c2ccn4C)C2CCC3C2)cn1 (centres undefined)	0% (inactive)
CCOC(=O)C1(CCOc2ccccc2)CCN(C(=O)c2cncs2)CC1	-28.5% (inactive)
O=C(c1cccnc1)N(Cc1ccccc1)C(=O)c1cccnc1	33% (inactive)
